Laboratory results published in the supplement of paper PMC10849652.
About 7,900 targets were measured; listed, in parts, are those with a hit and a random draw of the rest. About 0.6% of all pairs of compound and target were hits. Values without a mark were called inactive.

Compound: CS(=O)(=O)N1CCN(Cc2cc3nc(-c4cccc5[nH]ncc45)nc(N4CCOCC4)c3s2)CC1 [pictilisib]
Experiment: log2 fold change, soluble protein after heating vs DMSO (PISA); higher = thermal stabilisation; K562 cells, 10 uM, 30 min; active = over 0.2 and 3.5 SD of the protein, either way, in both replicates (recomputed)
How it was run: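 Aliquots of K562 cells (2×10^6 cells/mL) treated with 10 μM compound for 30 min were heated for 3 min over 48°C-58°C. After pooling and extraction in PBS with 0.5% NP-40 at 4°C, soluble protein from a 21,000xg, 90 min spin was quantified by TMTpro 16plex LC-MS/MS with channel sums equalised. Thermal stability is expressed against control samples, from duplicates, as a log2 fold change.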

Chain of UniProt P09105 (P09105 whole entry, looked up): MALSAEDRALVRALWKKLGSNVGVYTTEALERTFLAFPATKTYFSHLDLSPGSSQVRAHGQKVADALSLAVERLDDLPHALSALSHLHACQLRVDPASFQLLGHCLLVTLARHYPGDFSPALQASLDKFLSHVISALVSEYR
Chain of UniProt P00367 (P00367 whole entry, looked up): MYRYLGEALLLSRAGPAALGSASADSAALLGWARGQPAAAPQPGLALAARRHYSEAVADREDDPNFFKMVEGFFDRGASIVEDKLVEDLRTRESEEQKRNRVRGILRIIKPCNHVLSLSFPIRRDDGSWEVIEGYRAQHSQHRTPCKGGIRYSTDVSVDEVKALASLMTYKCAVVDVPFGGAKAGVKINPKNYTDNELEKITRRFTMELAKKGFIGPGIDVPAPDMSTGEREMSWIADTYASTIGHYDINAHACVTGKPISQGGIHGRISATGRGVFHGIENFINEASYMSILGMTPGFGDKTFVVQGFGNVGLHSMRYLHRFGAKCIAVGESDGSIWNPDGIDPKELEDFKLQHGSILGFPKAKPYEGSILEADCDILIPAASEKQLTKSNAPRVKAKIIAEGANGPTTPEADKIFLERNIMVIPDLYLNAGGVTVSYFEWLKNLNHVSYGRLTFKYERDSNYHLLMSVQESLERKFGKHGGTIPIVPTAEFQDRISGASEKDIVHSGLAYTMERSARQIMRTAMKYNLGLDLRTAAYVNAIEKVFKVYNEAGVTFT
Chain of UniProt P49356 (P49356 whole entry, looked up): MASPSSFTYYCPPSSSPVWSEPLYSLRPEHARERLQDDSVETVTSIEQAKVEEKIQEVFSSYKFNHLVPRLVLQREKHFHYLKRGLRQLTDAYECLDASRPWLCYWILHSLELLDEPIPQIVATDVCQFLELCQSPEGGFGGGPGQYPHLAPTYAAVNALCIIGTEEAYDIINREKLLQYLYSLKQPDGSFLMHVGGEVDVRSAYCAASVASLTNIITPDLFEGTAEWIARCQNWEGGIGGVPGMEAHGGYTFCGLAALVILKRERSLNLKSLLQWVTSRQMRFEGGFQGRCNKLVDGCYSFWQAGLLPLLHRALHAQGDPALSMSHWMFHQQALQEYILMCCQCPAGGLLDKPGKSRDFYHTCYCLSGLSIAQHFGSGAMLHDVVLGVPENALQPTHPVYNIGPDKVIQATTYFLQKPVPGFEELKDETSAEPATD
Chain of UniProt O95363 (O95363 whole entry, looked up): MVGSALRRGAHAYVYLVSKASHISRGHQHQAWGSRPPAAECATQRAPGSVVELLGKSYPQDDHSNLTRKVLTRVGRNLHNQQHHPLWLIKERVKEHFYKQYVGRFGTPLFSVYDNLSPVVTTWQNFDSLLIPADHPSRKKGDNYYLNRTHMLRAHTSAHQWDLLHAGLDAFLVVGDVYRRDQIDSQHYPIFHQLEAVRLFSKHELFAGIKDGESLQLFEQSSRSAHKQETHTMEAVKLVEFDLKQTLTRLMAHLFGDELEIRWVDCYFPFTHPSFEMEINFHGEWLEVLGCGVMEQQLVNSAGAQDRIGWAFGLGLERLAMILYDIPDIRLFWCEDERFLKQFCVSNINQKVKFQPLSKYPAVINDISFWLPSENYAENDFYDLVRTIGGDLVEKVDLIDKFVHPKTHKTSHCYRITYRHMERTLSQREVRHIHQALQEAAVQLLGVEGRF
Chain of UniProt Q5SSJ5 (Q5SSJ5 whole entry, looked up): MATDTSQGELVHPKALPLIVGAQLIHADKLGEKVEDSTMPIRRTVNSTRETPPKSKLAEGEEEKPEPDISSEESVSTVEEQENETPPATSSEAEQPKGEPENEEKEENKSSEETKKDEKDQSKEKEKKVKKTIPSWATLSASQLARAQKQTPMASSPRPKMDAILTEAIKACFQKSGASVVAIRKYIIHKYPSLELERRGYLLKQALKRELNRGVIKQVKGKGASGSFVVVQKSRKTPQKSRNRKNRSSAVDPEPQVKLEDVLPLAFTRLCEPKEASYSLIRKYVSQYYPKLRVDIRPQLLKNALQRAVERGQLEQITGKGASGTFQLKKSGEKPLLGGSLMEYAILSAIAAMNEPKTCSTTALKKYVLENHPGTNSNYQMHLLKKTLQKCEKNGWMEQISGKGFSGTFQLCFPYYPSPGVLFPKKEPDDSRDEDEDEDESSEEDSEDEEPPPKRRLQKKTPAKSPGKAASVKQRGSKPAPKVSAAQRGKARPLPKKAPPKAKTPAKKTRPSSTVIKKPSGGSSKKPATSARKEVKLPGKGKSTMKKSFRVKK
Chain of UniProt Q8TEQ6 (Q8TEQ6 whole entry, looked up): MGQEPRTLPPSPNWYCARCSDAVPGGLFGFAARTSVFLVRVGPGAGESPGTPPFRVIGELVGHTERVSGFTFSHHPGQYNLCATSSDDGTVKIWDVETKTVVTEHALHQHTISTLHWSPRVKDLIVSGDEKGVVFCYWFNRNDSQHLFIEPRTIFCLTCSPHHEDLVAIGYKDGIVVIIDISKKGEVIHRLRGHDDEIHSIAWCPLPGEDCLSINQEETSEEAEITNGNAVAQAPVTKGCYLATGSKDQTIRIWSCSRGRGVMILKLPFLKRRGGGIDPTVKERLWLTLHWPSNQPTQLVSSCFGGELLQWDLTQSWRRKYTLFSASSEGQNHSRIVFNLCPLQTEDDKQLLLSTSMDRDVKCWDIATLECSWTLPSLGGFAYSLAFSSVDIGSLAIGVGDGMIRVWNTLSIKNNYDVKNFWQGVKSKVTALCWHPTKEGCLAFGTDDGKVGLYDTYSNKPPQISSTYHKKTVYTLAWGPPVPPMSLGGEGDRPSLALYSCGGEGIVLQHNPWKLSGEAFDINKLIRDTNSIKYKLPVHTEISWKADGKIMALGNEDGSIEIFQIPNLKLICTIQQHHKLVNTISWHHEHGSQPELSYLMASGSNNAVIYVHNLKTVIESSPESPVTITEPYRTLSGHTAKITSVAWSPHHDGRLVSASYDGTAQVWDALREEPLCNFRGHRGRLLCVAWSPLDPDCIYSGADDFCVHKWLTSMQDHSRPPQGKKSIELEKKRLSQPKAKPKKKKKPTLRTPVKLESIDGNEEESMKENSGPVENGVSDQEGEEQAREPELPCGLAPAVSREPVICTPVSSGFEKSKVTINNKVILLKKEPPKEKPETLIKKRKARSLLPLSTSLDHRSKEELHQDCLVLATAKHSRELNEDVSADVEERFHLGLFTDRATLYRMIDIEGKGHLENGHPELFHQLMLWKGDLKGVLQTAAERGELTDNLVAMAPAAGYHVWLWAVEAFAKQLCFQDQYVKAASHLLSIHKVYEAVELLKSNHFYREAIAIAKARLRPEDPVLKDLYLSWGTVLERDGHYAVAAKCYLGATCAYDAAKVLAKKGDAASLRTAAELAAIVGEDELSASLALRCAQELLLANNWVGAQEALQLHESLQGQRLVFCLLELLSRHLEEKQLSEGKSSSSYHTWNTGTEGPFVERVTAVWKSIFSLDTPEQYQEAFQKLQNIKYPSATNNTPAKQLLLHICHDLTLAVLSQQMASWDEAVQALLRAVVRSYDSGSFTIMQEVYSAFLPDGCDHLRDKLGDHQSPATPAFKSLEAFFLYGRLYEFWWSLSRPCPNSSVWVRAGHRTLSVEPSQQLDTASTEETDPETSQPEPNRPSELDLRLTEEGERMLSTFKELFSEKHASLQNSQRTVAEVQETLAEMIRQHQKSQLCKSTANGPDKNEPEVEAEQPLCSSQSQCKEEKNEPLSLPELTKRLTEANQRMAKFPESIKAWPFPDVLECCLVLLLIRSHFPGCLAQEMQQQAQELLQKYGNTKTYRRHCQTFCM
Chain of UniProt P30519 (P30519 whole entry, looked up): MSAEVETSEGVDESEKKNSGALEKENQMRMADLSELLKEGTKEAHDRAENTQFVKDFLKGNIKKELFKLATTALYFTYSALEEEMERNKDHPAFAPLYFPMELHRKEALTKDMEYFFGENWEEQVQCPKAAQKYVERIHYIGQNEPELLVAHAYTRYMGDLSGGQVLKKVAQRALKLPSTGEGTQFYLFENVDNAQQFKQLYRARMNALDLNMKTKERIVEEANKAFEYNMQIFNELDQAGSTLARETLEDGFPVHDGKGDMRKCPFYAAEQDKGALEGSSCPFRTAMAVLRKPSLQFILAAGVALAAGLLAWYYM
Chain of UniProt Q9UJ14 (Q9UJ14 whole entry, looked up): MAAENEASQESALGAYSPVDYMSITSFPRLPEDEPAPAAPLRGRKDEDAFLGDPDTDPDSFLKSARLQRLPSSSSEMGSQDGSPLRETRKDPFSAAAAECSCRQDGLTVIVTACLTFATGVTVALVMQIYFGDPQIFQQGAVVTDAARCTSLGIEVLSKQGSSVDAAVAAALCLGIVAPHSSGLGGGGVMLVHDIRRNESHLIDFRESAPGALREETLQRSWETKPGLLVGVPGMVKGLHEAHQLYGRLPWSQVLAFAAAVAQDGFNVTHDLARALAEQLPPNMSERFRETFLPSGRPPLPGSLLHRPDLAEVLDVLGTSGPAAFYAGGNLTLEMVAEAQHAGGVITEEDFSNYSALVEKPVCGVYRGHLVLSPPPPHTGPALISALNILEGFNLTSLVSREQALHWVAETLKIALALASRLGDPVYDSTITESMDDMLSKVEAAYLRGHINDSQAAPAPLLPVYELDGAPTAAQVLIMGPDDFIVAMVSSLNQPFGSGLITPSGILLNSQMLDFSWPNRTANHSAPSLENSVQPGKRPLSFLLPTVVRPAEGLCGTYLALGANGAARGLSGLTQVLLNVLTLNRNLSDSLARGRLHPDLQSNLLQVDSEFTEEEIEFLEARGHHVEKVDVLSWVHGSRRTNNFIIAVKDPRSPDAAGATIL
Chain of UniProt P52655 (P52655 whole entry, looked up): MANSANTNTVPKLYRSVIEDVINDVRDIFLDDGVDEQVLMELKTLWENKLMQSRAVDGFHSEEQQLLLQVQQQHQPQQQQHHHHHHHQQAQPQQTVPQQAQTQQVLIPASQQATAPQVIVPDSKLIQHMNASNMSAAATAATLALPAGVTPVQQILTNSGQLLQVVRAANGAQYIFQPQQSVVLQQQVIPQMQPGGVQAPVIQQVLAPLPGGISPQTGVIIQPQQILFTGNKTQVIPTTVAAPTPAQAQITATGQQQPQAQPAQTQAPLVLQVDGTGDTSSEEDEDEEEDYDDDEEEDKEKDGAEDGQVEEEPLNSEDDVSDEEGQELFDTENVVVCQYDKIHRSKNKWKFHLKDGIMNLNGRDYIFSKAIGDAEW

Target	log2 fold change
HP1BP3 (UniProt Q5SSJ5)	0.04
FARS2 (UniProt O95363)	0.071
HNRNPH2 (UniProt P55795)	-0.021
GEMIN5 (UniProt Q8TEQ6)	-0.021
FNTB (UniProt P49356)	-0.165
GTF2A1 (UniProt P52655)	0.012
FAM91A1 (UniProt Q658Y4)	-0.047
HBQ1 (UniProt P09105)	-0.012
GGT7 (UniProt Q9UJ14)	0.143
HMOX2 (UniProt P30519)	-0.04
GLUD1 (UniProt P00367)	0.367 (active)
